According to PubChem BioAssay AID1851 (National Center for Advancing Translational Sciences (NCATS), 2009):
In all, about 16,000 compounds went through this assay and about 2,600 (16%) were called active. Roughly 20% stayed inconclusive and do not appear here. Only a sample is shown. A number with no mark means an inactive call. The call rests on the fitted dose curve; in most records, active means well fitted curve in the direction sought with a large enough effect; inconclusive means small, poorly fitted or top-dose-only effect, or effect the other way; inactive means no such curve, though single readings can be large or run the other way.

What follows are compounds tested against Cytochrome P450 2D6 (Homo sapiens) (UniProt P10635) (assay: Cytochrome panel assay with activity outcomes). Conditions: recombinant CYP, pro-luciferin dealkylation, luminescence, p450-cyp2d6; series mostly up to 57.1 µM; activity, negative = inhibition: at the top concentration.
Chain of Cytochrome P450 2D6 (Homo sapiens) (P10635 whole entry, looked up): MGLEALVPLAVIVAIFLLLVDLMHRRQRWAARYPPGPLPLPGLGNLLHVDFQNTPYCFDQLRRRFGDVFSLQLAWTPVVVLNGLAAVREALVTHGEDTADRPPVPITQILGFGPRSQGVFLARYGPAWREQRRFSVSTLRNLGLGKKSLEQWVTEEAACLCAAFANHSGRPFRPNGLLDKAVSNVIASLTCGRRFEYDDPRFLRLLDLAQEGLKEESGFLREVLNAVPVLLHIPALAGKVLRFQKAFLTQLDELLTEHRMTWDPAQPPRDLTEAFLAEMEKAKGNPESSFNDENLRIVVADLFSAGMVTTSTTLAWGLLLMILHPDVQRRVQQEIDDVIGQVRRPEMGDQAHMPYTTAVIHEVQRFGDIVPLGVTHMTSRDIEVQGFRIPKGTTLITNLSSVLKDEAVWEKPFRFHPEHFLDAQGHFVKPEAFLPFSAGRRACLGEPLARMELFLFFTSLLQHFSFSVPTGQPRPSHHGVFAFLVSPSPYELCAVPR
On the % scale 0 is the no-effect control and ±100 the full control effect.

| SMILES | activity, negative = inhibition | AC50 |
| --- | --- | --- |
| O=C(Nc1ccccc1)N1CC[C@@]2(CCCN(C(=O)c3cnccn3)C2)C1 | 2.56% | – |
| Cc1nc2ccccc2c(=O)n1NC(=O)c1ccccc1Cl | -4.16% | – |
| O=c1c(-c2cccc(F)c2)nc2cncnc2n1-c1ccccc1 | -9.29% | – |
| CCN(CC)S(=O)(=O)c1ccc(C(=O)Nc2ncn(Cc3ccccc3)n2)cc1 | -4.78% | – |
| Cc1cc(C)c(S(C)(=O)=O)c(Oc2ccc(F)cc2)n1 | -5.79% | – |
| COc1ccc(CCNC(=O)Cn2c(=O)oc3ccccc32)cc1OC | -18.7% | – |
| CCOC(=O)CC1NC(=O)c2ccccc21 (stereo not given) | 11.6% | – |
| CCCNC(=O)Nc1ccc2c(c1)nc(C)n2C | 8.71% | – |
| O=[N+]([O-])c1c(NCCO)cc(Sc2nc3ccccc3s2)c2nonc12 | – | 14.1 µM (active) |
| Clc1ccccc1-c1ccc2ncnc(N3CCNCC3)c2c1 | -6.85% | – |
| CC(C)NC(=O)N1CC[C@@]2(CCCN(C(=O)c3csnn3)C2)C1 | 0.0943% | – |
| CCOc1cc(/C=C2/NC(=O)N(CC(=O)Nc3cccc(C)c3)C2=O)ccc1OC | 27.9% | – |
| O=[N+]([O-])c1ccc(N2CCN(CCOc3nonc3-c3ccccc3)CC2)c(Cl)c1 | – | 0.112 µM (active) |
| CCOc1ccc(-c2nnn(CC(=O)Nc3cc(OC)ccc3OC)n2)cc1OCC | -15.6% | – |
| CN(C(=O)COc1cccc(Br)c1)C1CCS(=O)(=O)C1 (stereo not given) | 1.67% | – |
| Cc1sc2ccccc2[n+]1CCC(C)S(=O)(=O)[O-] (stereo not given) | 10.3% | – |
| CC(C)C(=O)NC(=S)Nc1ccccc1C(=O)Nc1ccccc1 | 0.519% | – |
| CNc1nc(-c2ccccc2CN(C)C)nc2ccccc12 | – | 3.98 µM (active) |
| Cc1[nH]nc(N2CCCCCC2)c1[N+](=O)[O-] | – | 15.8 µM (active) |
| O=C(c1cc(-c2cccs2)on1)N1CCN(c2ccc(F)cc2)CC1 | -4.98% | – |
| COc1cc(C)c(Br)cc1S(=O)(=O)NCc1ccccc1 | -0.946% | – |
| CC(O)(CS(=O)(=O)Cc1ccccc1Cl)C(=O)Nc1cccc(C(F)(F)F)c1 (stereo not given) | -19.7% | – |
| CC(=O)OC[C@@H]1O[C@H](C/C=N\OC[C@@H](C)[C@H](OCc2ccccc2)C(C)C)C=C[C@@H]1OC(C)=O | -1.74% [at 11.4 µM] | – |
| Cc1cnc(CNc2ccnc(-c3ccccc3Cl)n2)cn1 | -5.09% | – |
| O=c1cnc2cnc(Oc3cccc(Cl)c3)nc2n1C1CC1 | -8.64% | – |

| SMILES | activity, negative = inhibition | AC50 |
| --- | --- | --- |
| Cc1cc(-c2cc(C)c(O)c(C(C)(C)C)c2)cc(C(C)(C)C)c1O | -4.06% [at 11.4 µM] | – |
| O=C(CCCCC(=O)Nc1c(I)cc(I)c(C(=O)O)c1I)Nc1c(I)cc(I)c(C(=O)O)c1I | -0.733% [at 25.6 µM] | – |
| COc1cccc(Cn2c(=O)cnc3cnc(N(C)C)nc32)c1 | -9.22% | – |
| N#Cc1cccc(NC(=O)N2CC[C@@]3(CCCNC3)C2)c1 | -13.4% | – |
| c1ccc(-c2nnc(SCc3nc4ccccc4[nH]3)n2Cc2ccco2)cc1 | – | 6.31 µM (active) |
| Cc1cc(N(CN2CCCC2=O)C(=O)c2ccc(F)cc2)no1 | 4.83% | – |
| Cc1cc(N2CCOCC2)ncc1[N+](=O)[O-] | -3.47% | – |
| c1ccc(Cc2nnc(Sc3ccccc3)c3ccccc23)cc1 | -66.9% | – |
| CS(=O)(=O)N1CCC2(CC1)CN(C(c1ccccc1)c1ccccc1)C2 | – | 2.51 µM (active) |
| Nc1[nH]c(=O)nc2c1ncn2[C@H]1O[C@@H](CO)[C@@H](O)[C@@H]1O | 7.59% [at 11.4 µM] | – |
| COc1cc2cc(CN(CCCO)S(=O)(=O)c3ccccc3Cl)c(=O)[nH]c2cc1OC | 5.86% | – |
| O=C(O)c1ccccc1NCn1c(=S)sc2ccccc21 | -8.67% [at 11.4 µM] | – |
| Cc1cccc(Oc2coc3cc(OC(=O)c4cc5ccccc5oc4=O)ccc3c2=O)c1 | 3.71% | – |
| CCN1CCN(CCC(=O)Nc2cccc(OC)c2)CC1 | -7.68% | – |
| CCOC(=O)N/N=C\c1ccc([N+](=O)[O-])o1 | -12.6% | – |
| Cc1ccc(-n2nc3c(c2NC(=O)c2cccs2)CSC3)cc1 | 5.05% | – |
| CN1CCCN([C@@H](c2ccccc2)c2ccc(Cl)cc2)CC1 | – | 0.251 µM (active) |
| Nc1nonc1-c1noc(CCCN2C(=O)c3ccccc3C2=O)n1 | -6.39% | – |
| Cc1cnc(CNc2cc(-c3cccc(C#N)c3)ncn2)cn1 | 4.2% | – |
| O=C(Nc1cnn(Cc2ccc(Cl)cc2Cl)c1)c1cc(-c2cccs2)on1 | -9.02% | – |
| Cc1[nH]nc(-c2ccc(OCc3cnn(-c4ccccc4)c3)cc2O)c1Oc1ccccc1F | – | 11.2 µM (active) |
| O=C(NCCCN1CCC(Cc2ccccc2)CC1)C1CCN(S(=O)(=O)N2CCOCC2)CC1 | – | 12.6 µM (active) |
| CN=C1S/C(=C\c2ccc(Sc3ccc(Cl)cc3)o2)C(=O)N1C | -2.93% | – |
| COc1cc(/C=N/NC(=O)c2cccs2)ccc1OCc1ccccc1 | -7.01% | – |
| CCc1cc2c(=O)c(-c3cnn(-c4ccccc4)c3)coc2c(CN2CCOCC2)c1O | -19.9% | – |
